The results in this text go back to PubChem BioAssay (NCATS).

Records with an inconclusive call do not appear. The source made the active and inactive calls. Unless noted, calls come from the whole dose curve; as a rule, active = well fitted curve in the direction sought with a large enough effect; inconclusive = small, poorly fitted or top-dose-only effect, or another doubt; inactive = no such curve, though single readings can be large; an effect the other way counts as inactive or inconclusive.

Assay [1] deals with Estrogen receptor (Homo sapiens) (UniProt P03372). In words: qHTS assay for small molecule agonists of estrogen receptor alpha signaling (AID 588514; calls by dose curve;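 note: 0% = vehicle only and 100% = reference agonist; nearly all actives have a fitted effect of over 70% in size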). Summed up: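 Fluorescence from CCF4 cleavage reports ER-alpha-driven beta-lactamase expression in HEK 293 cells treated 18 hrs at 37 C. Data normalized to 17-beta-estradiol (20 nM) and DMSO, fitted to Hill equation.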
The nature of assay [2]: qHTS assay for small molecule antagonists of peroxisome proliferator-activated receptor delta signaling (AID 588535; active = well fitted inhibition curve with a large enough effect in the signal ratio, with a control signal flat, not every such curve was filed as active; the % refers to the signal ratio;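 for max response: cells co-treated with a PPAR-delta agonist as stimulator during compound exposure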). To be noted: HEK293T PPARd-UAS-bla, beta-lactamase FRET ratio, 18 h; 460 nm channel. Summed up: (§1)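 Antagonist-mode qHTS using GeneBLAzer PPAR-delta-UAS-bla HEK293T cells; compound exposure 18 hrs at 37 C over a titration. Ratiometric CCF4 fluorescence at 460/530 nm; concentration-response points fitted to the Hill equation.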

Assay [3] concerns the target Peroxisome proliferator-activated receptor delta (Homo sapiens) (UniProt Q03181). The description is as above. Summed up: as §1
For assay [4], the target named is Peroxisome proliferator-activated receptor gamma (Homo sapiens) (UniProt P37231). In words: qHTS assay for small molecule agonists of peroxisome proliferator-activated receptor gamma signaling (AID 588536; active = well fitted curve in the direction sought with a large enough effect in the signal ratio, with a control signal flat, not every such curve was filed as active; the % refers to the signal ratio;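 note: 0% = DMSO basal wells and 100% = rosiglitazone at 2 µM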). Summed up:
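This is an agonist-mode beta-lactamase reporter assay in HEK293 PPAR-gamma-UAS-bla cells with 1% charcoal/dextran FBS. Compound titrations ran 16 h at 37 C before CCF4 detection. EC50 and efficacy are Hill fits scaled to 2 uM rosiglitazone (100%) and DMSO basal.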

For assay [5], the target named is Vitamin D3 receptor (Homo sapiens) (UniProt P11473). Briefly: qHTS assay for small molecule antagonists of vitamin D receptor signaling (AID 588541; calls by dose curve;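 note: receptor activated by calcitriol during compound treatment; series mostly up to about 77 µM; % is set by controls: 0 for no effect and ±100 for the full control effect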). The method in brief:
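Antagonist-mode beta-lactamase reporter assay: HEK293T VDR-UAS-bla cells were exposed to titrated compound alongside 1-alpha,25-dihydroxyvitamin D3 at 3 nM final for 16 h. Values were normalized to the 50 nM agonist control and DMSO basal, with IC50 and efficacy from Hill equation fits.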

Assay [6] can be described thus: qHTS assay for small molecule agonists of retinoid X receptor alpha signaling (AID 588544; calls by dose curve;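 for activation: 0% = DMSO basal wells and 100% = reference agonist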). To be noted: HEK293T RXRa-UAS-bla, beta-lactamase reporter, 18 h; 530 nm emission.
The target of assay [7] is Retinoic acid receptor RXR-alpha (Homo sapiens) (UniProt P19793). The description is as above.
The target of assay [8] is Thyroid hormone receptor beta (Homo sapiens) (UniProt P10828). In words: qHTS assay for small molecule agonists of thyroid hormone receptor beta signaling (AID 588545; calls by dose curve;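 note: 0% = DMSO only and 100% = 10 nM T3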). Summed up: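 Efficacy and EC50 values derive from Hill fits of qHTS titration data, normalized to 10 nM T3 and DMSO-only wells. HEK 293 reporter cells were stimulated for 18 hrs at 37 C, with beta-lactamase activity measured by CCF4 fluorescence.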

Assay [9] is described as follows: qHTS assay for small molecule antagonists of retinoid X receptor alpha signaling (AID 588546; active = well fitted inhibition curve with a large enough effect in the signal ratio, with a control signal flat, not every such curve was filed as active; the % refers to the signal ratio;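 note: cells stimulated with 9-cis-retinoic acid as agonist; % is set by controls: 0 for no effect and ±100 for the full control effect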). To be noted: HEK293T RXRa-UAS-bla, beta-lactamase ratio, antagonist mode; measured here: W530 green channel, cytotoxicity proxy. Summed up:
(§2)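 Beta-lactamase reporter inhibition, read as CCF4 fluorescence ratio (ex 405, em 460/530 nm) after 2 h at RT. HEK293T UAS-bla cells, 2500/well, were stimulated with 9-cis-RA at 500 or 100 nM final alongside test compound for 18 h at 37 C.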

Assay [10] concerns the target Retinoic acid receptor RXR-alpha (Homo sapiens) (UniProt P19793). The description is as above. To be noted: HEK293T RXRa-UAS-bla, beta-lactamase ratio, antagonist mode. The method in brief: as §2
In assay [11] the target is Thyroid hormone receptor beta (Homo sapiens) (UniProt P10828). In words: qHTS assay for small molecule antagonists of thyroid hormone receptor beta signaling (AID 588547; active = well fitted inhibition curve with a large enough effect in the signal ratio, with a control signal flat, not every such curve was filed as active; the % refers to the signal ratio;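 note: cells stimulated with 0.4 nM T3 agonist during compound exposure; series mostly up to about 77 µM; % is set by controls: 0 for no effect and ±100 for the full control effect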). To be noted: TR-UAS-bla HEK293, beta-lactamase ratio, antagonist mode, 18 h. Summed up:
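Inhibition of T3-driven (0.4nM final) beta-lactamase reporter activity was measured over 0.59 nM to 92 uM compound after 18 h at 37 C. The cells were GripTite HEK293 TR-UAS-bla in charcoal/dextran-stripped serum, with CCF4 ratio read-out and IC50 from Hill fits.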

A short description of assay [12]: qHTS assay for small molecule activators of the p53 signaling pathway (AID 651743; active = well fitted activation curve with a large enough effect in the signal ratio, not every such curve was filed as active; the % refers to the signal ratio; note: series mostly up to about 92 µM; % of control where 0% means no effect). To be noted: HCT-116 p53RE-bla, beta-lactamase FRET ratio, 16 h; activation: stronger effect = higher value. Summed up: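 A beta-lactamase reporter under p53 response element control, stably carried by HCT-116 cells, reported pathway activation. Test compounds were applied for 16 hours at 37 C, and fluorescence was measured 2 hours after adding the B/G FRET substrate.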

Assay [13] can be described thus: qHTS assay for environmental chemicals that activate the Aryl hydrocarbon Receptor (AhR) signaling pathway (AID 651777). Note: % of control where 0% means no effect; nearly all actives have a fitted effect of over 15% in size. To be noted: 1A2-DRE human hepatoma cells, luciferase, 24 h; activation: stronger effect = higher value. The method in brief: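 Stable CYP1A2 promoter/DRE-luciferase human hepatoma line treated 24 hr; One-Glo luminescence, 30 min RT.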
In assay [14] the target is Peroxisome proliferator-activated receptor alpha (Homo sapiens) (UniProt Q07869). Briefly: qHTS assay for small molecule agonists of the peroxisome proliferator-activated receptor alpha (PPARalpha) signaling pathway (AID 651778). Note: % of control where 0% means no effect. To be noted: PathHunter PPARalpha complementation, chemiluminescence, 6 h; max response: stronger effect = higher value. Summed up:
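Chemiluminescence from complemented enzyme reported PPARalpha activation in cells after 6 hr of compound treatment at 37 C. The detection reagent was incubated for 60 min at room temperature, and compounds were scored as agonists.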

Assay [15] in a line: qHTS assay for small molecule agonists of the antioxidant response element (ARE) signaling pathway measured by Nrf2-dependant transcriptional activity (AID 720636; active = well fitted curve in the direction sought with a large enough effect in the repeat runs; an effect the other way counts as inactive or inconclusive;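 note: HepG2 cells with an ARE-driven luciferase reporter; % of control where 0% means no effect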). Summed up: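 Reporter gene assay, HepG2 ARE-luc: 16 hr compound, 37 C, 5% CO2; read-out luciferase luminescence.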
Assay [16] is described as follows: qHTS assay for small molecule agonists of the antioxidant response element (ARE) signaling pathway measured by Nrf2-dependant transcriptional activity - cell viability counter screen (AID 720653; active = well fitted curve in the direction sought with a large enough effect in the repeat runs; an effect the other way counts as inactive or inconclusive; note: % is set by controls: 0 for no effect and ±100 for the full control effect). To be noted: ARE-bla HepG2 viability, CellTiter-Glo ATP luminescence, 16 h; max response: stronger effect = lower value. The method in brief: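 Cytotoxicity counter screen: intracellular ATP quantified by CellTiter-Glo luminescence in the same ARE-bla HepG2 plates, after 16 h compound exposure and a 2 h beta-lactamase substrate step.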

A short description of assay [17]: qHTS assay for cell viability of HEK293 cells (AID 743288). Note: % is set by controls: 0 for no effect and ±100 for the full control effect; nearly all actives have a fitted effect of over 50% in size. To be noted: ATP luminescence (CellTiter-Glo), 18 h; max response: stronger effect = lower value. Summed up:
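HEK293, 18 h, 37 C, ATP luminescence. Cells at 2,000/well were allowed at least 5 h to settle before dosing; CellTiter-Glo developed 30 min at RT.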

The nature of assay [18]: qHTS assay for cell viability of the p53RE-bla HCT-116 cell line (AID 743292). Note: % is set by controls: 0 for no effect and ±100 for the full control effect; nearly all actives have a fitted effect of over 55% in size. Summed up:
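Readout: CellTiter-Glo luminescence after 30 min RT. Treatment: compounds in DMSO, 16 h, 37 C. Cells: CellSensor p53RE-bla HCT-116, 4,000/well, preincubated 5 h.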

In assay [19] the target is Nuclear receptor subfamily 1 group I member 2 (Rattus norvegicus) (UniProt Q9R1A7). Briefly: qHTS assay for small molecule activators of the rat pregnane X receptor (rPXR) signaling pathway (AID 651751; call rule not given here; note: 0% is about no effect). To be noted: rPXR reporter cells, luciferase (One-Glo), 24 h.
A short description of assay [20]: qHTS assay for small molecule activators of the human pregnane X receptor (PXR) signaling pathway (AID 720659; call rule not given here; note: 0% is about no effect).

Sequence of Vitamin D3 receptor (Homo sapiens) (P11473 whole entry, looked up): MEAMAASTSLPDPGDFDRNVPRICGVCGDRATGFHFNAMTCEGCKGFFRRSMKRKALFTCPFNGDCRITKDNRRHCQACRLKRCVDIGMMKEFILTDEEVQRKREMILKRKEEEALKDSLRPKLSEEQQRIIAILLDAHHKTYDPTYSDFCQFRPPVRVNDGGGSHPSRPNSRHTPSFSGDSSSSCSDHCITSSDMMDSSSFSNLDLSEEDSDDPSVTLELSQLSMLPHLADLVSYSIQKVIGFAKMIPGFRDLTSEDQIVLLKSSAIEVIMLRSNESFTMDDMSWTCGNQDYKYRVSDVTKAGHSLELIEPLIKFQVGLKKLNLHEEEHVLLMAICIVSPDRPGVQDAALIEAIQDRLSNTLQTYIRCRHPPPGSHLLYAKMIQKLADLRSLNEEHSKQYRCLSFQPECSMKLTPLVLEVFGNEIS
Sequence of Thyroid hormone receptor beta (Homo sapiens) (P10828 whole entry, looked up): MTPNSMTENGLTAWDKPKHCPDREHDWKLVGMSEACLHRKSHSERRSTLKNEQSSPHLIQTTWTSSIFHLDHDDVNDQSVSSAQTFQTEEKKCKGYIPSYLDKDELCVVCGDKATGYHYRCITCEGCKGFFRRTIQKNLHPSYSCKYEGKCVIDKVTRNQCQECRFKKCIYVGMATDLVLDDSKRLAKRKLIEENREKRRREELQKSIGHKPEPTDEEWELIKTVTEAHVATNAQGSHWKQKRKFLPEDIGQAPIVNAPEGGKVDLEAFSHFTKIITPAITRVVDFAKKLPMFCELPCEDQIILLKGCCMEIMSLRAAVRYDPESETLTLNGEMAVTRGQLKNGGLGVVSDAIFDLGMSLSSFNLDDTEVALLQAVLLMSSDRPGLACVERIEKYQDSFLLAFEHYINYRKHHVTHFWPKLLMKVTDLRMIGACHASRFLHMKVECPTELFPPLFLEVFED
Sequence of Retinoic acid receptor RXR-alpha (Homo sapiens) (P19793 whole entry, looked up): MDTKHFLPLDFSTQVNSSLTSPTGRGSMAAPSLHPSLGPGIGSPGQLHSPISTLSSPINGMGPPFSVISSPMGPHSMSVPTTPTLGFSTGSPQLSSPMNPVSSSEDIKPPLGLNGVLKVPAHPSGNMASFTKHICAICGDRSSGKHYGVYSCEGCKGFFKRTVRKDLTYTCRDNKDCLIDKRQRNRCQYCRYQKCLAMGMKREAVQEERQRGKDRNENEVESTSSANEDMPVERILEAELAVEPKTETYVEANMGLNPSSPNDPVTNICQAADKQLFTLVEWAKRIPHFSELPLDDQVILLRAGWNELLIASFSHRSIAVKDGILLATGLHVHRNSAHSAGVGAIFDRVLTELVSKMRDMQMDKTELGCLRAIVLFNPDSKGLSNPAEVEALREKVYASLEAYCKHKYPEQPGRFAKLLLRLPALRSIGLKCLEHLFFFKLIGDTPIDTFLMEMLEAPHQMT
Sequence of Peroxisome proliferator-activated receptor delta (Homo sapiens) (Q03181 whole entry, looked up): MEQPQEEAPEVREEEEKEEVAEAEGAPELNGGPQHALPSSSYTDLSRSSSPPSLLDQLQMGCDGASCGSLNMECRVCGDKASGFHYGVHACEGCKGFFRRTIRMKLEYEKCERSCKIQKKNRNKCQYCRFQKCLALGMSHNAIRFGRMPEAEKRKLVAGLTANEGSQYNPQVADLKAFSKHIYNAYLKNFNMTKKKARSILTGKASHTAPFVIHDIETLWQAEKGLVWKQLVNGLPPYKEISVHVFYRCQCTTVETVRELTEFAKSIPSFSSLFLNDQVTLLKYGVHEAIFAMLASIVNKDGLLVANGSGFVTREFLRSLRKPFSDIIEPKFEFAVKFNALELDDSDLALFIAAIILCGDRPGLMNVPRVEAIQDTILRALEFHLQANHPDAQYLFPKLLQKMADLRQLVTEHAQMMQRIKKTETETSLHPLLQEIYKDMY
Sequence of Peroxisome proliferator-activated receptor gamma (Homo sapiens) (P37231 whole entry, looked up): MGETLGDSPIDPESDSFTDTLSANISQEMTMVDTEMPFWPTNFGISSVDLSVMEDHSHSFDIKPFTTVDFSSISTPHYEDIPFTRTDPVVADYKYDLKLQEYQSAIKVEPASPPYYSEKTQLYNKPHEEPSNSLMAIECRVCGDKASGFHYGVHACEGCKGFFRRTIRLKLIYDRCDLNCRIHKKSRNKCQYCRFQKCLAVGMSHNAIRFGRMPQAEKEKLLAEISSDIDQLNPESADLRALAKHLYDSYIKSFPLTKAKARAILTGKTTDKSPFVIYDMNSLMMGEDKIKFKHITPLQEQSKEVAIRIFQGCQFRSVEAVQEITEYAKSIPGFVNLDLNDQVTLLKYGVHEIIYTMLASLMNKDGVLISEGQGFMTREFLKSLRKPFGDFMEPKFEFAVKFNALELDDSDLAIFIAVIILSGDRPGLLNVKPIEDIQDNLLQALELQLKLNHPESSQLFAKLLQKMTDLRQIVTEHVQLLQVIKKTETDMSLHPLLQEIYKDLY
Sequence of Peroxisome proliferator-activated receptor alpha (Homo sapiens) (Q07869 whole entry, looked up): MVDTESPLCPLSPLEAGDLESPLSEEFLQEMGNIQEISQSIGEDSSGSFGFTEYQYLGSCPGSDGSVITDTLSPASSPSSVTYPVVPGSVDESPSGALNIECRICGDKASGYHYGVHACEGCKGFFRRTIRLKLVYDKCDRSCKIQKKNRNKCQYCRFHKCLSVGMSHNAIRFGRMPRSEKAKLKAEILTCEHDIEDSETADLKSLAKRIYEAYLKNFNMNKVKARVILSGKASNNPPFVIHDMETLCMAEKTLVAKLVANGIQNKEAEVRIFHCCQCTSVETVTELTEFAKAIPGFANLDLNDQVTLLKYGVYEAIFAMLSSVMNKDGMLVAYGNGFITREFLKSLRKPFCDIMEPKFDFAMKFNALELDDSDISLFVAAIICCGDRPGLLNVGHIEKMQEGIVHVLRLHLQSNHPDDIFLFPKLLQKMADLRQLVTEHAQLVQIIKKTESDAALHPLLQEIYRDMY
Sequence of Estrogen receptor (Homo sapiens) (P03372 whole entry, looked up): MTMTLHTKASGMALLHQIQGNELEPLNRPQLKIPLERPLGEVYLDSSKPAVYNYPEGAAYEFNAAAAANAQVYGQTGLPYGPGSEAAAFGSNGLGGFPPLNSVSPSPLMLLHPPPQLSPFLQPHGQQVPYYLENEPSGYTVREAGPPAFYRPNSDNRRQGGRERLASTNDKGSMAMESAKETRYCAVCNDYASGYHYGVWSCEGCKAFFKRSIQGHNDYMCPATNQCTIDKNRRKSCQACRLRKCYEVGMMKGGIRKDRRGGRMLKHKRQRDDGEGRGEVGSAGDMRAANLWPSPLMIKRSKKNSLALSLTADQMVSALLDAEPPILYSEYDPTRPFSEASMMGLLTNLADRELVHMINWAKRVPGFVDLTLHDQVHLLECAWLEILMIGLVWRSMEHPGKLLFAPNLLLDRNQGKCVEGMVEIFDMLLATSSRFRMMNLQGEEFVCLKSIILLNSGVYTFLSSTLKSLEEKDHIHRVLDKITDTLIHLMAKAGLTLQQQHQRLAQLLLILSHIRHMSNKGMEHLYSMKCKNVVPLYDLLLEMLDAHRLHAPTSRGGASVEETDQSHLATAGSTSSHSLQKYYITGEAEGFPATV
Sequence of Nuclear receptor subfamily 1 group I member 2 (Rattus norvegicus) (Q9R1A7 whole entry, looked up): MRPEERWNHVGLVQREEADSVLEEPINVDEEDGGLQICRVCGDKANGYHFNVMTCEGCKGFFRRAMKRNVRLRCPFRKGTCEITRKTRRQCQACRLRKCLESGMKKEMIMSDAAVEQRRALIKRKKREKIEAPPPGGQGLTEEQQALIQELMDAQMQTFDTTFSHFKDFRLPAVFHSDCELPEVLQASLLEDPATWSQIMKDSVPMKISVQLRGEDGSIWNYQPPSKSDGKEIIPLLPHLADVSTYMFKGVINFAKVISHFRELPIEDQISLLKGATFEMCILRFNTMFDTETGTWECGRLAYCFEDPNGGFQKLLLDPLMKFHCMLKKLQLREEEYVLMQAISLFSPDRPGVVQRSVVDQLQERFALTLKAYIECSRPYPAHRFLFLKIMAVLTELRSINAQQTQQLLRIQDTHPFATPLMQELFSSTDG

Regarding `CCCCOCCOCCOCCO`, the Potency entry in [1], in assay [3], in assay [5], in assay [7], in assay [8] and in [15] was “inactive” each time. Besides, the Potency entry in [18] was “inactive”. Also, the max response in [2] was -4.48%; in assay [6] it was -9.78%; in assay [9] it was 1.39%; in assay [10] it was -1.08% (inactive); in [14], -1.01% (inactive); in [16], 5.3% (inactive). The max response in assay [17] is -2.85% (inactive); in assay [19], 2.44% (inactive). The result in assay [4] and in [20] was inactive. Also, the activity change % (negative = inhibition) in assay [11] is -0.828% (inactive). The activation was 2.9% (inactive) in [12] and 1.2% (inactive) in assay [13].

With `CCCCC(CC)COC(=O)c1ccc(C(=O)OCC(CC)CCCC)cc1` (stereo unspecified), the max response in assay [2] is -1.09%; in assay [6] it was -8.11%; in [9], -7.23%; in assay [10], 5.51% (inactive); in assay [14] it was -1.72% (inactive); in assay [16], -17% (inactive). The max response was -13.5% (inactive) in [17] and -0.0794% (inactive) in assay [19]. Also, the Potency result in assay [3], in [7], in assay [15] and in assay [18] was “inactive” each time. In addition, the molecule was called inactive in assay [4] and in [20]. Moreover, the values for the activation in assay [12] and in assay [13] were 0.101% (inactive) and -2.7% (inactive), respectively.

For the molecule `C=C(C)C(=O)OCC[N+](C)(C)C`, the max response in assay [2] is 8.9%; in assay [6], 7.2%; in assay [14], -2.12% (inactive); in [16], 1.93% (inactive); in [17], -15.2% (inactive); in assay [19], 0.4% (inactive). For the same molecule, the Potency entry in [3], in [5], in assay [7], in [15] and in assay [18] was “inactive” in each case. For the same molecule, the call in [4] and in assay [20] was inactive. For the same molecule, in assay [11], the activity change % (negative = inhibition) is 5.25% (inactive). Further, the activation in assay [12] was 0.0876% (inactive); in assay [13] it was -2.41% (inactive).

Turning to `CCCCCCCCCCCCCCCC`, the Potency entry in assay [1], in assay [3], in assay [7], in assay [8], in assay [15] and in assay [18] was “inactive” each time. In addition, the max response was 55.6% in assay [2]; 0.581% in [6]; -21.5% in assay [9]; -1.47% (inactive) in assay [10]; 0.236% (inactive) in assay [14]; -4.36% (inactive) in [16]. The figures for the max response in assay [17] and in assay [19] were -2.82% (inactive) and 1.98% (inactive), respectively. Besides, the molecule was called inactive in assay [4] and in assay [20]. The activity change % (negative = inhibition) in assay [11] was -0.344% (inactive). Also, the activation in assay [12] was -5.95% (inactive); in assay [13], 0.0152% (inactive).

As for `CC(=O)CC(=O)Nc1ccc(C)cc1C`, the result in assay [4] and in [20] was inactive. The Potency result in assay [8], in assay [15] and in [18] was “inactive” throughout. Also, the activation in assay [12] was -5.45% (inactive); in assay [13], 0.555% (inactive). Moreover, the max response in [14] was -1.32% (inactive); in assay [16], -2.61% (inactive); in [17] it was -7.21% (inactive); in assay [19] it was -1.86% (inactive).

For the molecule `C=CC(=O)OCC(C)OCC(C)OCC(C)OC(=O)C=C` (stereo unspecified), the Potency result in assay [1], in assay [3], in assay [5], in [7], in [8] and in [15] was “inactive” in each case. The Potency result in [18] is “inactive”. Further, the max response in assay [2] was 41.6%; in assay [6], -8.39%; in assay [9] it was -20.7%; in [10] it was 10.6% (inactive); in assay [14], -2.39% (inactive); in [16], -8.01% (inactive). Besides, the max response was -1.74% (inactive) in assay [17] and -2.64% (inactive) in assay [19]. Also, the activity change % (negative = inhibition) in assay [11] is 0.874% (inactive). Also, the activation was 0.712% (inactive) in assay [12] and -0.0895% (inactive) in assay [13]. Besides, the result in [20] was inactive.
